RE007 growth inh = qHTS Assay for Inhibitors of the HIV-1 protein Vpr | S. pombe RE007 Vpr strain, BacTiter-Glo ATP luminescence, 24 h | Potency, µM (highest dose often 92.2 µM), most hits filed as inhibitors | 0.21% of 360,000 active | AID 651644, 2012; active = well fitted falling curve with a large enough effect; inconclusive = small, poorly fitted or top-dose-only effect; inactive = no such curve, though single readings can be large or run the other way; note: nearly all actives have a fitted effect of over 50% in size
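Fission yeast strain RE007, carrying one chromosomally integrated HIV-1 vpr copy, was seeded at OD 0.01 in PMG+AL medium with 23 nL pinned compound. After 24 h at 30 °C and 99% humidity, viability was read by BacTiter-Glo luminescence.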
Shiga inhibitor = A qHTS for Small Molecule Inhibitors of Shiga Toxin. Vero cells, Shiga toxin protein synthesis inhibition reporter. inhibition, % at 38.7 µM. 9.2% of 290,000 active; in the data active = inhibition mostly above about 28%, no sharp cut-off; inactive = mostly below about 43%
Tb PYK inh = qHTS of Trypanosoma Brucei Inhibitors. pyruvate kinase (Trypanosoma brucei), Q57TT1. TbPYK enzyme, Kinase-Glo Plus ATP luminescence, 45 min. Potency, µM (doses to about 76.8 µM), usual class: inhibitors. 0.12% of 410,000 active. AID 624173, 2012; note: nearly all actives have a fitted effect of over 50% in size
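Quantitative HTS: titrated library compounds versus trypanosomal pyruvate kinase in TEA buffer (pH 7.2) containing KCl, MgCl2, BSA and Tween-20. Reactions were initiated with ADP, 130 uM final. Kinase-Glo Plus luminescence was read after 45 min at RT.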
Giardia FBPA inh = qHTS Assay for Inhibitors of Fructose-1,6-bisphosphate Aldolase from Giardia Lamblia. purified Giardia FBPA. Potency, µM (top dose mostly 59.6 µM), usual class: inhibitors. 0.71% of 290,000 active; note: nearly all actives have a fitted effect of over 55% in size
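40 nM FBPA preincubated 10 min at RT with compound (up to 57.5 uM final), then substrate plus GAPDH/TPI/NAD/arsenate coupling and diaphorase/resazurin added. Fluorescence read after 20 min at RT, 525/598 nm.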
CHX counter = Cycloheximide Counterscreen for Small Molecule Inhibitors of Shiga Toxin | AID 2314, 2010 | 12% of 300,000 active | max response, % | cell reporter, cycloheximide protein synthesis inhibition counterscreen; in the data active = max response mostly above about 13%, no sharp cut-off; inactive = mostly below about 14%; note: read at 38.3 µM for the half of the compounds with a filed dose
LmPK inh = qHTS Assay for Inhibitors of Leishmania Mexicana Pyruvate Kinase (LmPK). Q27686. purified LmPK, Kinase-Glo ATP luminescence, 1 h. Potency, µM (doses to about 57.5 µM), usual class: inhibitors. 0.37% of 290,000 active. AID 1721, 2009
Target sequence (Q27686 whole entry, looked up): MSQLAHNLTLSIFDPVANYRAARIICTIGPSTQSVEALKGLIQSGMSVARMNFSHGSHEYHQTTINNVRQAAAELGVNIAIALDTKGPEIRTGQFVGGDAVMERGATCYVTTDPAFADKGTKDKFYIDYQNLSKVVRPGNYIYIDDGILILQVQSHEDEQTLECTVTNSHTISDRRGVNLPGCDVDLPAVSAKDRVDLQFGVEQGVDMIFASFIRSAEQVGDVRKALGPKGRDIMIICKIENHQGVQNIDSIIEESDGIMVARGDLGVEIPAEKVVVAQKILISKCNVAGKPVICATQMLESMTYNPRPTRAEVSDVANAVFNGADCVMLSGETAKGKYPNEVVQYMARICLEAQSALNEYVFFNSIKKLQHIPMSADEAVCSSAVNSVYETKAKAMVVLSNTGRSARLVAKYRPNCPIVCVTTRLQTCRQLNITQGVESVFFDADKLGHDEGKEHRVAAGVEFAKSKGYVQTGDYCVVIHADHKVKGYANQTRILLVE
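Pyruvate kinase activity monitored as ATP production (luciferase luminescence). Conditions: 0.1 nM enzyme, 0.5 mM PEP, 0.1 mM ADP, 1 h, RT; normalized against uninhibited and no-enzyme wells.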
Each line names hits and unclear results; the compound was inactive in the other large screens. Shown is part of a subset that was picked to be rich in hits. Unless noted, calls come from the whole dose curve; as a rule, active = well fitted curve in the direction sought with a large enough effect; inconclusive = small, poorly fitted or top-dose-only effect, or another doubt; inactive = no such curve, though single readings can be large; an effect the other way counts as inactive or inconclusive.

CN1CCN(CCOc2ccc(Cc3ccccc3)cc2)CC1	Giardia FBPA inh inconclusive
COc1cccc(C2=Nn3c(nnc3-c3ccc(OC)cc3OC)SC2)c1	none (no result: RE007 growth inh, Tb PYK inh, LmPK inh)
Cc1ccc(-n2nc3c(c2NC(=O)c2ccco2)CS(=O)C3)cc1 (configuration not stated)	none
COCC(=O)Nc1nnc(Cc2ccc(OC)c(OC)c2)s1	none
Cc1ccc(CNC(=O)c2sc3nc(-c4ccccc4)cn3c2C)cc1	none (no result: RE007 growth inh, Shiga inhibitor, Giardia FBPA inh, CHX counter, LmPK inh)
CCOC(=O)C1CCCN(C(=O)CN2C(=O)/C(=C/c3ccc(OC)cc3)Oc3ccccc32)C1 (configuration not stated)	Shiga inhibitor 28.7
COc1ccc2cc(C3NC(=O)c4ccccc4N3)c(Cl)nc2c1 (configuration not stated)	none
CCS(=O)(=O)N1CCC(c2nc(-c3ccc(C(F)(F)F)cc3)no2)CC1	none
O=C1NC2(CCCCC2)C(=O)N1/N=C/c1ccc(O)cc1O	Shiga inhibitor 53.0, Tb PYK inh inconclusive, CHX counter 38.0
N#C/C(=C/N1CCOCC1)c1ccccc1	none
Clc1cccc(/C(Cc2nc3ccccc3[nH]2)=N\Nc2ccccc2)c1	Shiga inhibitor 55, CHX counter 54
Cc1nc(C)c(-c2csc(Nc3ccc(N)cc3)n2)s1	Shiga inhibitor 69, CHX counter 35
Cc1ccc2oc(-c3cccc(NC(=O)Cn4cnc5c(=O)n(C)c(=O)n(C)c54)c3)nc2c1	Shiga inhibitor 137, CHX counter 34 (no result: RE007 growth inh, Tb PYK inh)
COc1ccc(/C(N)=N/OC(=O)CSc2ccc(C)cc2)cc1OC	none
O=[N+]([O-])c1ccc(O)c(C=Nc2cccc3ccccc23)c1	none
CC#CCCc1nc2ccccc2c(=O)n1N	none
Cc1ccc(-n2ncc3c(NNC(=O)Cc4ccccc4)ncnc32)cc1	CHX counter 14 (no result: RE007 growth inh)
Cc1cc(/C=N/n2cnnc2)c(C)n1-c1ccc(OCc2ccc(F)cc2)cc1	CHX counter 20
Fc1cccc(CSc2nc3ncccc3[nH]2)c1	Shiga inhibitor 94, CHX counter 51
CC(=O)Oc1c2c(c(CC=C(C)C)c3c1C(=O)C1=CC4CC5C(C)(C)OC(C/C=C(\C)C(=O)O)(C4=O)[C@]15O3)OC(C)(CCC=C(C)C)C=C2 (some centres not stated)	none (no result: RE007 growth inh, Shiga inhibitor, Tb PYK inh, CHX counter, LmPK inh)
Cn1cnnc1SCC(=O)c1ccc(OC(F)F)cc1	none
CCOc1ccc2nc(SCc3ccc(OC)cc3)sc2c1	CHX counter 19.7
N=c1nc(N)nc2n1NC(c1ccc(F)cc1)=CS2	CHX counter 20
C=C(C)CN=c1scc(C)n1/N=C/c1ccco1	none
c1ccc(-c2cnnc(N3CCOCC3)n2)cc1	Shiga inhibitor 68, CHX counter 63
CCCCN1C(=O)c2ccc(C(=O)NC3=NCCS3)cc2C1=O	CHX counter 20.2
COC(=O)c1cc(Cl)c(NC(=O)c2ccc(C(C)(C)C)cc2)cc1OC	Shiga inhibitor 44, CHX counter 26
COc1ccc(NC(=O)C2CCCN2S(=O)(=O)c2ccc3c(c2)CCCC(=O)N3)cc1Cl (configuration not stated)	none (no result: RE007 growth inh, Shiga inhibitor, Giardia FBPA inh, CHX counter, LmPK inh)
COc1ccc(C(=O)/C=C/Nc2cccc(C)n2)cc1OC	Shiga inhibitor active, CHX counter 65
Cc1noc(C)c1-c1ccc2ncnc(NCc3cccc(C(F)(F)F)c3)c2c1	none (no result: RE007 growth inh, Tb PYK inh, LmPK inh)
CC(=O)Nc1nonc1-c1nnc(SCc2ccccc2C)n1C	none (no result: RE007 growth inh, Shiga inhibitor, Giardia FBPA inh, CHX counter, LmPK inh)
CCCCOc1ccc(-c2ncc(C(=O)O)c(C)n2)cc1	Shiga inhibitor 98.9, CHX counter 28.1
COc1ccc(C(=O)Cc2ccc(OC)c(OC)c2)cc1	Shiga inhibitor 53, CHX counter 56
Cc1cc(=O)oc2cc(NC(=S)NCc3ccccn3)ccc12	Shiga inhibitor 34
O=C(NCCc1c[nH]c2ccccc12)c1ccc2c(c1)OCO2	Shiga inhibitor 108, CHX counter 54
CCN1CCN(C(=O)c2ccc3c(c2)N(Cc2ccc(Cl)cc2)C(=O)c2ccccc2S3=O)CC1 (configuration not stated)	none (no result: RE007 growth inh, Shiga inhibitor, Giardia FBPA inh, CHX counter, LmPK inh)
Cc1ccc(S(=O)(=O)NCc2nc3ccccc3[nH]2)cc1	none
Cc1cc(Cl)ccc1OCCCC(=O)N1CCOCC1	Shiga inhibitor 71, CHX counter 37
COc1ccc(N2C(=O)c3ccc(C(=O)Nc4ccccc4O)cc3C2=O)cc1	none
O=C(N/N=C/C=C\c1ccccc1[N+](=O)[O-])c1ccncc1	Giardia FBPA inh inconclusive
Cc1ccc(NC(=O)C2CCCN(S(=O)(=O)c3ccc4c(c3)CCCC(=O)N4)C2)cc1N(C)C (configuration not stated)	none (no result: RE007 growth inh, Shiga inhibitor, Giardia FBPA inh, CHX counter, LmPK inh)
Cc1ccc2nc(SCC(=O)OCc3ccccc3)nc(=O)n2c1	none (no result: Shiga inhibitor, Giardia FBPA inh, CHX counter, LmPK inh)
O=C(O)c1c2c(nc3ccccc13)/C(=C/c1ccc(OC(F)F)cc1)CCC2	Shiga inhibitor 57.9, CHX counter 22.7
O=C(CCC(=O)N1CCN(Cc2ccc(F)cc2)CC1)Nc1nnc(C(F)(F)F)s1	none
Cc1cc(-c2nnc(CCC(=O)NCc3ccc(OC(F)(F)F)cc3)o2)no1	CHX counter 16
COC(=O)CSc1cnc2ccccc2n1	none
O=C(CSc1ccccc1)NCc1ccccc1	CHX counter 18 (no result: Shiga inhibitor)
NC(=O)c1ccccc1N/C=C/C(=O)c1ccco1	Shiga inhibitor 69, CHX counter 30, LmPK inh inconclusive
Cc1oc(CC(C)C)cc1C(=O)Nc1ccc(C(=O)O)cc1	CHX counter 57
O=c1c2c(nc3cc(-c4ccc(Cl)cc4)[nH]n13)CCS2	CHX counter 51
COc1ccc(Cl)cc1NC(=O)c1cc(S(=O)(=O)NC2CCCCCC2)ccc1F	none (no result: RE007 growth inh, Shiga inhibitor, Giardia FBPA inh, CHX counter, LmPK inh)
CCn1ccc2cc(S(=O)(=O)N3CCC(C(=O)NCCc4ccccc4Cl)CC3)ccc21	none (no result: RE007 growth inh, Shiga inhibitor, Giardia FBPA inh, CHX counter, LmPK inh)
Cn1cc(C(=O)N2CCc3ccccc32)cn1	Shiga inhibitor 49.1, CHX counter 22.5
Cc1ccc(/C=N/n2cnc3sc(C)c(C)c3c2=O)o1	CHX counter 26
Cc1cccc(-n2ncc3c(NCc4ccccc4)ncnc32)c1	Shiga inhibitor active, CHX counter 29
COc1ccc(CCOC(=O)c2ccc(NC(=O)CC#N)cc2)cc1	CHX counter 41 (no result: Giardia FBPA inh)
C=CC[C@H](CC(=O)NCCO)C(=O)N[C@@H](COC(=O)[C@H](CC=C)CC(=O)OC(C)(C)C)Cc1ccccc1	none (no result: Shiga inhibitor, Giardia FBPA inh, CHX counter, LmPK inh)
S=C(NCCc1cccc(Cl)c1)NC1CCCCC1	Shiga inhibitor 76.6, CHX counter 59.5
Cc1ccccc1N(CC(=O)N/N=C/c1ccc(N(C)C)cc1)C(=O)c1ccccc1	CHX counter 33.6
